GDH-TPI counter-1 – inhibits GDH-TPI coupling enzymes, artifact for Mtb FBA screen; GDH-TPI coupled enzyme counterscreen, NADH absorbance; actives 1.2% (n = 360,000); inhibition, % at 4.8 µM; in the data active = inhibition above about 30%;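 also: 0% = DMSO wells and 100% = wells lacking the enzyme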
Mtb hypoxia rep – reduces hypoxia-regulated biosensor signal in M. tuberculosis. fluorescence inhibition, % (no concentration beside the values). actives 0.1% (n = 300,000). M. tuberculosis hypoxia-regulated fluorescent reporter, fluorescence; in the data active = fluorescence inhibition mostly above about 23%, no sharp cut-off; inactive = mostly below about 17%
BioA inh – BioA (M. tuberculosis) enzyme inhibition. purified M. tuberculosis BioA enzyme, plate reader. inhibition, % at 9.99 µM. actives 0.096% (n = 360,000); in the data active = inhibition above about 40%
Mtb FBA inh – Mtb fructose-bisphosphate aldolase inhibition. purified M. tuberculosis FBA, fluorescence read-out. inhibition, % at 1 µM. P9WQA3. actives 2.3% (n = 360,000);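 also: 0% = vehicle and 100% = reference inhibitor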
Target sequence (P9WQA3 whole entry, looked up): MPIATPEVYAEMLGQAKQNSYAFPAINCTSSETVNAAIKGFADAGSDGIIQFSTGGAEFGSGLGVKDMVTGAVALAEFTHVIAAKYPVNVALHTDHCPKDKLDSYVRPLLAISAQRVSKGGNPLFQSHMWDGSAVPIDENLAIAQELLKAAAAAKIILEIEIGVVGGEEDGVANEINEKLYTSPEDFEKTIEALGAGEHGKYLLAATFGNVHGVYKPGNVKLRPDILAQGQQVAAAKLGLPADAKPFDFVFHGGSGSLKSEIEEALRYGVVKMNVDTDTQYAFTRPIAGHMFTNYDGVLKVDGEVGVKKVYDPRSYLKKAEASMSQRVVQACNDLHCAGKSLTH
FadD28 binding – M. tuberculosis FadD28 bisubstrate binding inhibition. FadD28 bisubstrate probe binding, fluorescence polarization. inhibition, % at 12.5 µM. actives 0.22% (n = 360,000); in the data active = inhibition above about 8.5%, passing the limit was not always enough
Mtb FBA confirm – Mtb FBA inhibition, confirmed. inhibition, % at 1 µM. AID 651616. shares compounds with Mtb FBA inh. actives 78% (n = 5,600). purified M. tuberculosis FBA, fluorescence read-out;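 also: 0% = vehicle wells and 100% = reference inhibitor wells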
GDH-TPI counter-2 – inhibits GDH-TPI coupling enzymes, flagging Mtb FBA hits | shares compounds with Mtb FBA inh | actives 81% (n = 5,600) | GDH-TPI coupled enzyme counterscreen, fluorescence | inhibition, % at 1 µM; in the data active = inhibition above about 10%
GDH-TPI dose – counter-screen for M. tuberculosis FBA inhibitors: GDH-TPI dose response; IC50, µM; actives 79% (n = 170); shares compounds with Mtb FBA inh; GDH-TPI coupled enzyme assay, fluorescence, artifact counterscreen; call rule not given here
* = called active by the depositor; u = inconclusive; x = no result given; + = active, no number. In the library only some 2.9% were active in any assay of this set; here they are far more common. Rule as the data show it, unless noted: active = inhibition above about 27%; inactive = the rest.

SMILES | GDH-TPI counter-1 | Mtb hypoxia rep | BioA inh | Mtb FBA inh | FadD28 binding | Mtb FBA confirm | GDH-TPI counter-2 | others
CO[C@@H]1CN(C)C(=O)c2ccc(NC(=O)C3CC3)cc2OC[C@H](C)N(C(=O)c2cnccn2)C[C@@H]1C | x | x | -3 | x | x | x | x
COCCCNC(=O)c1ccc2nc3ccccc3c(=O)n2c1 | 13 | 4 | 0 | 66* | -1 | 121* | 106*
ClC1(Cl)CC1CSc1nc2ccccc2[nH]1 (stereo not drawn) | 0 | 3 | x | 33* | -3 | 88* | 85*
CCCCN(CC)C(=O)c1cc2cc3ccc(OC)cc3nc2o1 | 34* | 24 | -1 | 41* | -2 | 98* | 78*
Cc1cc(N2CCOCC2)nc2ccc(NC(=O)C3CCCCC3)cc12 | 2 | x | 2 | 13 | -3 | x | x
CC(=O)Nc1ccccc1NS(=O)(=O)c1ccccc1[N+](=O)[O-] | 2 | 2 | x | 2 | 0 | x | x
Cc1cc(N2CCOCC2)nc2ccc(NC(=O)CCC(=O)N3CCN(c4ccc(F)cc4)CC3)cc12 | 14 | 0 | 0 | 63* | -2 | 84* | 52*
COc1cccc(S(=O)(=O)Nc2ccc3c(c2)[C@H]2C[C@@H](CC(=O)NCCc4ccccc4)O[C@@H](CO)[C@H]2O3)c1 | x | x | 1 | x | x | x | x
O=C(CCCN1C(=O)/C(=C/c2ccccc2)SC1=S)Nc1ccc(C(=O)O)c(O)c1 | 11 | x | 3 | -4 | -3 | x | x
COc1ccc(S(=O)(=O)N(C)C[C@H]2Oc3ccc(NC(=O)NC4CCCCC4)cc3CC(=O)N([C@H](C)CO)C[C@H]2C)cc1 | x | x | 0 | x | x | x | x
COc1ccc(COc2cc(-c3cccc(OC)c3)nc3ccc(NC(=O)C(C)C)cc23)cc1 | 4 | 5 | -1 | 43* | -4 | 87* | 71*
NC(=O)C1CCN(C(=O)COc2ccc3ccc(=O)oc3c2)CC1 | 15 | x | u | 30* | 0 | 2 | -3
CCCNC(=O)N(C)C[C@H]1Oc2cc(C#CC(C)(C)O)ccc2S(=O)(=O)N([C@@H](C)CO)C[C@@H]1C | x | x | 0 | x | x | x | x
COC(=O)C1=C(C(=O)OC)C2N(Cc3ccccc3)c3ccccc3[C@@]23CC(C(=O)OC)N(C(=O)c2cc(C)oc2C)C3=N1 (stereo partly drawn) | x | 13 | x | x | x | x | x
C[C@@H]1CN([C@H](C)CO)C(=O)Cc2cc(NC(=O)Cn3cnnn3)ccc2O[C@@H]1CN(C)Cc1ccc(C(F)(F)F)cc1 | x | x | 2 | x | x | x | x
C[C@@H]1CN([C@H](C)CO)C(=O)c2cc(C3=CCCC3)cnc2O[C@@H]1CN(C)S(=O)(=O)c1cn(C)cn1 | x | x | -4 | x | x | x | x
CN1CCN(C(=O)C2Cc3c(-c4ccc5c(c4)OCO5)ccnc3O2)CC1 (stereo not drawn) | 7 | x | 0 | 40* | 0 | 18 | 6 | GDH-TPI dose=3.1*
Cc1cc(C)c(C)c(S(=O)(=O)Nc2ccccc2C(=O)O)c1C | -6 | -7 | 1 | 27* | -9 | 21 | 11*
COC(=O)[C@]1(C)N[C@H](c2ccc(-c3ccc(OC)cc3)cc2)[C@@H]2C(=O)N(C)C(=O)[C@@H]21 | 13 | x | -1 | 16 | -1 | x | x
COc1ccc(S(=O)(=O)Nc2c(NC3CCCCC3)c3ccccc3oc2=O)cc1Cl | -7 | -6 | -1 | 29* | -11 | + | +
COc1ccc(/C=N/n2c(=O)[nH]c3c([nH]c4ccc(C)cc43)c2=O)cc1CN1CCOCC1 | 14 | x | x | 93* | -1 | 127* | 101*
CN(C)c1ccc(/C=C(/NC(=O)c2ccccc2)C(=O)NN=Cc2ccc([N+](=O)[O-])c(O)c2)cc1 | x | -1 | x | x | x | x | x
Cc1ccc2nc(-c3ccccc3)cn2c1 | -5 | 8 | -2 | 37* | -4 | 99* | 88*
COC(=O)C[C@@H]1CC[C@@H]2[C@@H](COc3ccc(NC(=O)Nc4cccc(Cl)c4)cc3C(=O)N2C)O1 | x | x | 2 | x | x | x | x
CCc1ccc2nc3nc(C)cc(C)c3c(N)c2c1 | -2 | -2 | -1 | 34* | -2 | 103* | 77*
SMILES | GDH-TPI counter-1 | Mtb hypoxia rep | BioA inh | Mtb FBA inh | FadD28 binding | Mtb FBA confirm | GDH-TPI counter-2 | others
Cc1cc(C(=O)NN=Cc2cc(Br)ccc2OC(=O)c2ccccc2)n[nH]1 | x | 7 | x | x | x | x | x
COc1ccc(NC(=O)CC(C)=NNC(=O)CCc2ccccc2)c(OC)c1 | x | 13 | x | x | x | x | x
O=C(O)c1[nH]c2ccccc2c1NS(=O)(=O)Cc1ccccc1 | 8 | 6 | 0 | 61* | 0 | + | 174*
O=C(NN=C/C=C\c1ccccc1)c1cnccn1 | x | 7 | x | x | x | x | x
COCCNC(=O)c1cc2c(c(-c3cccc(C#CCN(C)C)c3)n1)[C@H](CCO)N(S(=O)C(C)(C)C)C2 (stereo partly drawn) | x | x | -2 | x | x | x | x
O=C(c1ccco1)c1cc2c(ccc3ccccc32)oc1=O | 14 | 2 | -1 | 4 | -2 | x | x
CN(C(=O)c1ccncc1)c1nnc(-c2ccncc2)s1 | 1 | x | 1 | 43* | -1 | 92* | 81*
O=c1[nH]c2cc3c(cc2cc1C(c1nnnn1CC1CCCO1)N1CCCC1)OCO3 (stereo not drawn) | 21 | 5 | x | 29* | 1 | + | +
Cc1cc(C)n2nc(SCC(=O)N3CCC4(CC3)OCCO4)nc2n1 | -9 | 2 | 5 | 4 | -6 | x | x
O=C(CSc1ccc2nc(-c3ccccc3)cn2n1)NCC1CCCO1 (stereo not drawn) | 18 | 1 | -1 | 111* | -2 | + | +
[O-][n+]1c2c(nn1-c1ccccc1)C(=NO)CCC2 | x | 13 | x | x | x | x | x
COc1cccc(CNC(=O)COC(=O)/C=C/c2ccc(SC)cc2)c1 | 14 | 3 | -5 | 37* | 0 | + | +
CCCN(C)C[C@@H]1Oc2cc(C#CC(C)(C)O)ccc2S(=O)(=O)N([C@@H](C)CO)C[C@@H]1C | x | x | -1 | x | x | x | x
COCCNC(=O)c1cnn2c(C(F)F)cc(-c3ccc(C)cc3)nc12 | 8 | -3 | 1 | 6 | -3 | x | x
C[C@H]1CN([C@@H](C)CO)C(=O)Cc2cc(NC(=O)C3CC3)ccc2O[C@H]1CN(C)S(C)(=O)=O | x | x | -2 | x | x | x | x
CCN(CC)C(=O)[C@H]1C[C@H](CC(=O)NCc2ccc(OC)c(OC)c2)C(=O)N2CCc3c([nH]c4cc(-c5ccco5)ccc34)[C@]12C | 16 | -15 | -3 | 46* | -2 | 144* | 105*
Cc1ccc(S(=O)(=O)Nc2ccc3c(c2)C(=O)N([C@H](C)CO)C[C@H](C)[C@H](CN(C)S(=O)(=O)c2cn(C)cn2)OCCCC[C@H](C)O3)cc1 | x | x | 0 | x | x | x | x
CC1(C)CC(=O)c2cc(OCC(=O)N3CCOCC3)ccc2O1 | 15 | 0 | x | 48* | 1 | + | +
Cc1ccc(NCC(=O)NN=Cc2cc3ccccc3nc2Cl)cc1 | x | 4 | x | x | x | x | x
CCCNC(=O)Cn1c(=CC(=O)C(C)(C)C)sc(=Cc2ccc(-c3cccc([N+](=O)[O-])c3)o2)c1=O | x | 6 | x | x | x | x | x

Screens deposited in PubChem BioAssay by several laboratories.
